Assay outcomes deposited in PubChem by several laboratories.
Hits are enriched below; roughly 5% of the tested compounds scored in any of these assays.
AI-2 QS mod: Vibrio harveyi AI-2 quorum sensing modulators, primary screen, JMH597 strain, luminescence/OD600 ratio | Vibrio harveyi JMH597 AI-2 luminescence/OD600 ratio, 9 h; stronger effect = lower value; strain lacks LuxN and CqsS sensors; 0 = neutral-control median | activity change, % at 7.5 µM | 300,000 tested, 0.4% active; in the data active = activity change below about -75%, passing the limit was not always enough;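 note: luminescence divided by OD600 gain over 9 h not by final OD600 alone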
CHT PAM: CHT positive allosteric modulators, primary screen, cell-based, membrane potential dye, choline EC20; 310,000 tested, 0.49% active; AID 488977, 2010; B-score at 10 µM; CHT-expressing cells; stronger effect = higher value; LV-AA mutant CHT in HEK293 cells; High affinity choline transporter 1 (Homo sapiens), Q9GZV3;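 active = initial fluorescence not abnormally high and integrated response B-score, plate-corrected, over 3 SD above library mean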
Target sequence (Q9GZV3 whole entry, looked up): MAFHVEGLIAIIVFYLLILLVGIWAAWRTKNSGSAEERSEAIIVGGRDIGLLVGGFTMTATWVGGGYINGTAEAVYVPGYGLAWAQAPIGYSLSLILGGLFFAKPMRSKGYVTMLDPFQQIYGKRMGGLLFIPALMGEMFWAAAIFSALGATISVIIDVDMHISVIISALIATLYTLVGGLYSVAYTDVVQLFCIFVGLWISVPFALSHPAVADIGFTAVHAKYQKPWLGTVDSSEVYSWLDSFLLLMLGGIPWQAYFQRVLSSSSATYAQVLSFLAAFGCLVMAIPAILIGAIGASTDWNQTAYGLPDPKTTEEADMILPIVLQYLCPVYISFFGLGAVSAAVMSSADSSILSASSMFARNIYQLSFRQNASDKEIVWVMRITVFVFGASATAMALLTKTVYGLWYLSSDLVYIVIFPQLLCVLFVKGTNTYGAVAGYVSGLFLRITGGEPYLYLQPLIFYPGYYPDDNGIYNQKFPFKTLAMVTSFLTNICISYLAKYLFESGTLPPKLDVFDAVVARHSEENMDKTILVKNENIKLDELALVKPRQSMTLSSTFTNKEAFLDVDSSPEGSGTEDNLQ
ALR inh: inhibitors of human ALR sulfhydryl oxidase, primary screen, biochemical, H2O2 detection, HRP-luminol luminescence, single point; purified ALR, DTT oxidation; inhibition, % (test concentration not listed); 290,000 tested, 3.8% active;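 active = mean replicate inhibition above about 79%, with every replicate also reaching it, limit read from the data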
CHT block: inhibitors of human choline transporter CHT; B-score at 10 µM; High affinity choline transporter 1 (Homo sapiens), Q9GZV3; CHT-expressing cells, membrane potential dye, choline response; stronger effect = lower value; 310,000 tested, 0.86% active;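 active = B-score over 3 SD under the library average, and starting fluorescence ratio not unusually high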;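 note: choline stimulus applied at its EC90 after an EC20 pre-addition; B-score computed on integrated fluorescence ratio after choline addition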
PREPL inh: PREPL enzyme inhibitors, primary screen, biochemical, fluorescence polarization; Prolyl endopeptidase-like (Homo sapiens), Q4J6C6; recombinant PREPL, fluorescence polarization activity-based probe; inhibition, % at 5.96 µM; 320,000 tested, 0.68% active;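 note: 0% = enzyme with DMSO and 100% = wells lacking enzyme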
PREPL confirm: human PREPL enzyme inhibitors, confirmation, biochemical, fluorescence polarization; inhibition, % at 5.96 µM; shares compounds with PREPL inh; recombinant PREPL, fluorescence polarization activity probe; 2,000 tested, 67% active; AID 2803, 2010;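 note: 0% = protein with DMSO and 100% = wells lacking protein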
CHT inh conf: CHT inhibitors, confirmation, cell-based, membrane potential dye, duplicate. CHT activity remaining % of control (stronger effect = lower value), % at 10 µM. 2,400 tested, 70% active. shares compounds with CHT block. CHT-expressing cells, choline membrane potential dye; LV-to-AA substituted CHT, HEK293 cells;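 active = choline transporter activity left, mean of duplicates at 10 µM, below buffer-only control mean minus 3 SD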;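 note: depolarization triggered by choline at its EC90 following an EC20 pre-addition; 0% = hemicholinium-3 full block and 100% = buffer-only control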
HEK293 MPD ctr: membrane potential effects in parental HEK293, counter-screen for CHT inhibitor project, cell-based, membrane potential dye; shares compounds with CHT block; choline response; active = decrease or increase beyond buffer ±3SD; membrane potential ratio readout (active if shifted either direction beyond buffer ±3SD; no single direction) at 10 µM; 2,400 tested, 4% active; AID 493222, 2011;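 note: parental cells lack the transporter so any hit is non-specific; ratio is peak minus trough fluorescence over baseline after EC90 choline challenge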
CHT act confirm: CHT activators, confirmation, cell-based, membrane potential dye, duplicate | AID 504833, 2011 | 2,500 tested, 91% active | shares compounds with CHT PAM | CHT-expressing cells, membrane potential dye fluorescence (FDSS); % of choline EC20–EC90 response window; HEK293 expressing CHT LV-AA mutant; choline added at its EC20 | activation, % at 10 µM;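 active = primary screen active, with duplicate mean activation above negative control mean plus 3 SD, cut at about 11% in these data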
HEK293 MP dye: membrane potential response in parental HEK293 cells, counter-screen for CHT activator project, cell-based, membrane potential dye; shares compounds with CHT PAM; 2,500 tested, 62% active; ratio readout change at 10 µM, hits read low; membrane potential dye fluorescence (FDSS); measured after EC20 choline addition; AID 623908, 2012;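 active = duplicate-averaged ratio beyond 3 SD from buffer wells, up or down, though filed actives are nearly all decreases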
Starred values were filed as active, the others as inactive. Cut-off read from the data, not from the text of the source, unless noted: active = inhibition above about 43%; inactive = the rest.

Results for CC(=O)OC1(c2ccccc2)CCN(C)C(C)C1C (stereo not drawn) ?
AI-2 QS mod: 18.5; CHT PAM: inactive; ALR inh: -2.5; CHT block: inactive; PREPL inh: 4.2

Results for CC[C@H]1CC2CN3CCc4c([nH]c5cc(OC)ccc45)[C@](C(=O)OC)(C2)[C@H]13 ?
AI-2 QS mod: 13.5; CHT PAM: inactive; ALR inh: 60.4; CHT block: inactive; PREPL inh: 10.4

Results for O=[N+]([O-])c1ccc(-[n+]2c(-c3ccccc3)cc(-c3ccccc3)cc2-c2ccccc2)cc1 ?
AI-2 QS mod: 22.6; CHT PAM: inactive; ALR inh: -7.6; CHT block: inactive; PREPL inh: 43.4*; PREPL confirm: 39.3; CHT act confirm: 65.6*; HEK293 MP dye: -28.1*

What do the screens show for `O=C1NC2NC(=O)N([N+](=O)[O-])C2N1` (stereo not drawn)?
AI-2 QS mod: 8.1; CHT PAM: inactive; ALR inh: -4.5; CHT block: inactive; PREPL inh: -11.7

How did O=C(Cc1c(Cl)cccc1Cl)N1CCN(Cc2ccccc2)CC1 do in these assays?
AI-2 QS mod: 20.8; CHT PAM: inactive; ALR inh: 4.3; CHT block: inactive; PREPL inh: -7.2

How did COCCOC(=O)C1=C(N)Oc2c(c(=O)oc3ccccc23)[C@@]12C(=O)Nc1ccccc12 do in these assays?
AI-2 QS mod: -0.4; CHT PAM: inactive; CHT block: inactive; PREPL inh: 3.3

What do the screens show for `c1ccc(P(c2ccccn2)c2ccccn2)cc1`?
AI-2 QS mod: 18.3; CHT PAM: inactive; CHT block: inactive; PREPL inh: 1.2

Results for C=CCn1c(O)c(C(CC)=NC(C)c2ccccc2)c(=O)[nH]c1=O (stereo not drawn) ?
AI-2 QS mod: 2.6; CHT PAM: inactive; ALR inh: -1.3; CHT block: -4.99*; PREPL inh: 16.2; CHT inh conf: 48.8%*; HEK293 MPD ctr: inactive

Results for O=C1NC(=O)N(c2ccc(Cl)cc2)C(=O)/C1=C/c1coc2ccc(O)cc2c1=O ?
AI-2 QS mod: 42.6; CHT PAM: inactive; ALR inh: 41.0; CHT block: -5.87*; PREPL inh: 2.9; CHT inh conf: 58.6%*; HEK293 MPD ctr: inactive

How did CCOc1cc2c(cc1OCC)-n1cccc1C(c1ccc(OC)c(O)c1)NC2 (stereo not drawn) do in these assays?
AI-2 QS mod: 5.5; CHT PAM: inactive; ALR inh: 4.0; CHT block: inactive; PREPL inh: 8.8

How did O=C(c1ccc2c(=O)n(Cc3ccc4c(c3)OCO4)c(=S)[nH]c2c1)N1CCC2(CC1)OCCO2 do in these assays?
AI-2 QS mod: 41.4; CHT PAM: inactive; ALR inh: 8.3; CHT block: inactive; PREPL inh: 6.3

How did CCCc1nc2ccccc2c(=O)n1-c1ccccc1OC do in these assays?
AI-2 QS mod: 13.9; CHT PAM: inactive; ALR inh: 0.6; CHT block: inactive; PREPL inh: 17.3

How did COC(=O)C1=C(c2cccc(OCc3ccccc3)c2)C[C@@H]2CC[C@H]1N2C(=O)NCCCOC(C)C do in these assays?
ALR inh: -6.0; PREPL inh: 45.9*; PREPL confirm: 33.5

What do the screens show for `COc1ccc2c3c([nH]c2c1)C(C)=NCC3`?
AI-2 QS mod: 22.3; CHT PAM: inactive; ALR inh: 12.6; CHT block: inactive; PREPL inh: 71.3*; PREPL confirm: 33.0; CHT act confirm: 32.7*; HEK293 MP dye: -42.8*

How did CC(C)Cc1[nH]c(=O)c(C#N)c2c1CCC2 do in these assays?
AI-2 QS mod: -0.3; CHT PAM: inactive; ALR inh: -11.9; CHT block: inactive; PREPL inh: 75.0*; PREPL confirm: 66.4*

Results for C[C@]12CC[C@H](O)C[C@@H]1CC[C@@H]1[C@@H]2CC[C@]2(C)[C@@H](C(=O)O)C[C@@H]12 ?
AI-2 QS mod: 20.9; CHT PAM: inactive; ALR inh: 2.5; CHT block: -13.7*; PREPL inh: 3.1; CHT inh conf: inactive; HEK293 MPD ctr: inactive

How did CCOc1cc(/C=C2/C(=O)NC(=O)N(c3ccc(CC)cc3)C2=O)ccc1OC(=O)c1cccs1 do in these assays?
AI-2 QS mod: 22.1; CHT PAM: inactive; ALR inh: 5.9; CHT block: -6.63*; PREPL inh: 48.1*; PREPL confirm: 51.6*; CHT inh conf: 59.1%*; HEK293 MPD ctr: inactive

Results for CCCCc1nc2ccccc2c(=O)n1-c1ccccc1O ?
AI-2 QS mod: 37.5; CHT PAM: inactive; ALR inh: 8.6; CHT block: inactive; PREPL inh: 110.8*; PREPL confirm: -2.0

Results for Clc1ccc(C[n+]2c(-c3ccccc3)cc(-c3ccccc3)cc2-c2ccccc2)cc1 ?
AI-2 QS mod: 35.4; CHT PAM: inactive; ALR inh: -11.4; CHT block: -8.87*; PREPL inh: 71.0*; PREPL confirm: 62.9*

Results for CCC(=NCCc1c[nH]c2ccccc12)c1c(O)n(-c2ccc(C)cc2)c(=O)[nH]c1=O ?
AI-2 QS mod: 15.8; CHT PAM: inactive; ALR inh: 3.8; CHT block: inactive; PREPL inh: 44.4*; PREPL confirm: 46.1*
